Sampled rows, rich in hits. Any-hit rate of the full collection: about 19%.
TDP1 inh = blocks human tyrosyl-DNA phosphodiesterase 1. recombinant TDP1, AlphaScreen DNA substrate cleavage. actives 0.28% (n = 350,000). Q9NUW8. Potency, µM (titrated, usually from 130 µM), inactives show at the highest dose activity change, negative = inhibition, usual class: inhibitors; also: potency is read from the fitted curve at half-maximal effect; % is scaled to controls: 0 for no effect and ±100 for the full control effect; nearly all actives have a fitted effect of over 40% in size
Target sequence (Q9NUW8 whole entry, looked up): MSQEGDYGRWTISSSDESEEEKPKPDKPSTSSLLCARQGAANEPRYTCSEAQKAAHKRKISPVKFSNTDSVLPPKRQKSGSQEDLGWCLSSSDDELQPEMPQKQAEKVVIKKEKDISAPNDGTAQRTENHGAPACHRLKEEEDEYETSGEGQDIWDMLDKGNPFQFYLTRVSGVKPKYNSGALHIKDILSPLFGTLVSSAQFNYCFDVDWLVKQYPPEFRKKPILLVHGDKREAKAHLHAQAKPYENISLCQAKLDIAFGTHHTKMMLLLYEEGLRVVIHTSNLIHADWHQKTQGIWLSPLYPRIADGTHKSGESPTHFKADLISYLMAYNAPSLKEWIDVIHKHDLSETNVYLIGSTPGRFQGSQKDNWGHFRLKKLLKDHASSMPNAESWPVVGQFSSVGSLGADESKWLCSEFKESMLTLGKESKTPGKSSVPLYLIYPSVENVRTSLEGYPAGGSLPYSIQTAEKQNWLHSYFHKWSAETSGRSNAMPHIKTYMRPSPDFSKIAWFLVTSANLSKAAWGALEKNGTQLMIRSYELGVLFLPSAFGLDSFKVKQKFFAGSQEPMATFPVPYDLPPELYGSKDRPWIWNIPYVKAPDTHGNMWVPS
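Recombinant E. coli-expressed Tdp1 (1 nM) preincubated with compound 15 min at RT, then 5'-biotin/3'-phosphotyrosine-FITC DNA substrate (15 nM) added for 5 min. AlphaScreen beads (10 ug/ml) added, 10 min RT; tyrosine-FITC cleavage read as signal loss.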
TDP1 cell noCPT = qHTS for Inhibitors of human tyrosyl-DNA phosphodiesterase 1 (TDP1): qHTS in cells in absence of CPT; DT40 Tdp1-/- hTDP1 cells, no CPT, ATP luminescence, 48 h; AID 686978, 2013; actives 15% (n = 420,000); Potency, µM (series often up to 46.2 µM), for inactives: top-dose activity change, negative = growth inhibition, actives largely listed as inhibitors; also: potency is read from the fitted curve at half-maximal effect; % is scaled to controls: 0 for no effect and ±100 for the full control effect; nearly all actives have a fitted effect of over 55% in size
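Chicken DT40 Tdp1-/- cells complemented with human TDP1, screened without camptothecin (DMSO vehicle only), 400 cells/well. Compounds pin-transferred, cells incubated at 37 °C for at least 48 hr. Growth read as ATP-dependent luminescence (CellTiter-Glo, 30 min at RT).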
IL1B secr inh = inhibitors of inflammasome signaling (IL-1 beta secretion); THP-1 LPS/ATP IL-1B secretion, AlphaLISA, 16 h; hits give low values; actives 4.7% (n = 360,000); AID 743279; activity change, % at 57.5 µM; in the data active = activity change below about -50%; inconclusive = mostly about -30% to -49%; also: % is scaled to controls: 0 for no effect and ±100 for the full control effect
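THP-1 cells pretreated 1 hr with compounds (up to 57.5 uM final), then stimulated with LPS (250 ng/mL final) plus ATP (1.25 mM final); secreted IL-1B measured by AlphaLISA after 16 hr, decreased signal indicating inhibition.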
HepG2 viability = kills HepG2 cells in TGF-b inhibitor counter-screen; actives 0.76% (n = 410,000); AID 588856; HepG2 CAGA-GFP viability, ATP luminescence, 18 h; Potency, µM (doses to about 46.1 µM), without a hit: top-dose activity change, negative = cytotoxicity, hits mostly cytotoxic; also: potency is read from the fitted curve at half-maximal effect
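HepG2 CAGA-GFP cells (1000/well, DMEM with 1% FBS) received compound, then TGF-beta at 500 pg/mL final, and were incubated 18 hours at 37 degrees C. Viability was read by CellTiter-Glo luminescence. Media-only wells were set as complete cell-killing and DMSO as no toxicity.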
TGFb inhibitor = blocks TGF-b signaling; HepG2 CAGA-GFP TGF-b/SMAD3 reporter, GFP fluorescence, 18 h; TGF-beta stimulated, 500 pg/mL final; Potency, µM (series often up to 46.1 µM), for inactives: top-dose activity, negative = inhibition, hits mostly inhibitors; actives 1.2% (n = 410,000); also: potency is read from the fitted curve at half-maximal effect; % is scaled to controls: 0 for no effect and ±100 for the full control effect; nearly all actives have a fitted effect of over 65% in size
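HEPG2 CAGA-GFP, 1000 cells/well; 2 h settle, 37 C; cpd via pin tool; TGF-b 500 pg/mL final; 18 h, 37 C; GFP imaging ex488/em500-530; %Activity normalised to -TGF-b and +DMSO controls; CRC fit, curve class.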
DT40 TDP1 CPT = growth inhibition of DT40 Tdp1-/-;hTDP1 cells with camptothecin (screen for TDP1 inhibitors). actives 12% (n = 420,000). Potency, µM (top dose mostly 46.2 µM), without a hit: top-dose activity change, negative = growth inhibition, actives largely listed as inhibitors. chicken DT40 Tdp1-/-;hTDP1 cells + 20 nM CPT, ATP luminescence, 48 h; also: potency is read from the fitted curve at half-maximal effect; % is scaled to controls: 0 for no effect and ±100 for the full control effect; nearly all actives have a fitted effect of over 55% in size
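Chicken DT40 Tdp1-/- cells complemented with human TDP1, 400 cells/well, exposed to compounds plus 20 nM camptothecin for at least 48 h at 37 C; viability read as ATP content by CellTiter-Glo luminescence.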
* marks the source's active call; other numbers are inactive results; [ ] = remark or other dose. Unless noted, calls follow the shape of the dose curve; as a rule, active = well fitted curve in the direction sought with a large enough effect; inconclusive = small, poorly fitted or top-dose-only effect, or another doubt; inactive = no such curve, though single readings can be large; an effect the other way counts as inactive or inconclusive.

What do the screens show for `COc1cccc(N/C(SCc2cccc([N+](=O)[O-])c2)=C(/C#N)C(=O)NCc2cccs2)c1`?
TDP1 inh: 2.6%; TDP1 cell noCPT: 16.4µM*; IL1B secr inh: -55.3*; HepG2 viability: 6.8%; TGFb inhibitor: 6.1%; DT40 TDP1 CPT: inconclusive

Results for Cc1ccc(C(=O)N2CCC(C(=O)NCc3cccnc3)CC2)cc1 ?
TDP1 inh: 2.2%; TDP1 cell noCPT: -23.3%; IL1B secr inh: 23.7; HepG2 viability: 0.2%; TGFb inhibitor: inconclusive; DT40 TDP1 CPT: -2.5%

What do the screens show for `O=[N+]([O-])c1ccc(C[n+]2cc(-c3ccc(Cl)c(Cl)c3)n3c2CCCCC3)cc1`?
TDP1 cell noCPT: 5.8µM*; IL1B secr inh: -24.7; HepG2 viability: 46.1%; TGFb inhibitor: 13.2%; DT40 TDP1 CPT: inconclusive

How did COc1cccc(-c2nc(S(=O)(=O)c3ccc(C)cc3)c(N3CCCCC3)o2)c1 do in these assays?
TDP1 cell noCPT: 18.4µM*; HepG2 viability: -29.8%; TGFb inhibitor: -23.8%; DT40 TDP1 CPT: 20.6µM*

How did c1ccc(CN2CCC(N3CCN(Cc4ccc5c(c4)OCO5)CC3)CC2)cc1 do in these assays?
TDP1 cell noCPT: 18.4µM*; IL1B secr inh: -26.9; HepG2 viability: 4.2%; TGFb inhibitor: -6.1%; DT40 TDP1 CPT: inconclusive

How did Cc1c(Cl)cccc1NC(=O)CSC(N)=O do in these assays?
TDP1 inh: -2.7%; TDP1 cell noCPT: 16.4µM*; IL1B secr inh: -92.3*; HepG2 viability: -2.7%; TGFb inhibitor: 3.0%; DT40 TDP1 CPT: 20.6µM*

Results for C[C@H]1CN([C@@H](C)CO)S(=O)(=O)c2ccc(Br)cc2O[C@@H]1CN(C)Cc1ccccc1 ?
TDP1 cell noCPT: 20.6µM*; IL1B secr inh: 0.0; HepG2 viability: -121.6%; TGFb inhibitor: inconclusive; DT40 TDP1 CPT: inconclusive

Results for COc1ccc(CNC(=O)CCC2N=C3c4ccccc4N=C(SCc4ccc(F)cc4)N3C2=O)cc1 (centres undefined) ?
TDP1 inh: 2.5%; TDP1 cell noCPT: 23.1µM*; HepG2 viability: -27.1%; TGFb inhibitor: inconclusive; DT40 TDP1 CPT: inconclusive

Results for COc1ccc(OCc2nc(-c3ccc(OC)c(OC)c3)no2)cc1 ?
TDP1 cell noCPT: inconclusive; HepG2 viability: -20.4%; TGFb inhibitor: 30.3%; DT40 TDP1 CPT: 16.4µM*

Results for COc1ccc(Cn2ccc3nc(C)c(C(=O)NCc4ccc(OC)cc4OC)cc3c2=O)cc1 ?
TDP1 inh: 8.4%; TDP1 cell noCPT: -29.0%; HepG2 viability: -26.8%; TGFb inhibitor: -25.7%; DT40 TDP1 CPT: -26.8%

How did O=S1(=O)CC(N2CC=CC2)CN1Cc1cn(Cc2ccc(F)cc2)nn1 (centres undefined) do in these assays?
TDP1 cell noCPT: -7.4%; IL1B secr inh: 8.6; DT40 TDP1 CPT: 4.3%

Results for O=C(Nc1ccc(-c2cn3cccnc3n2)cc1)c1ccccc1F ?
TDP1 inh: 1.1%; TDP1 cell noCPT: 16.4µM*; HepG2 viability: -24.9%; TGFb inhibitor: inconclusive; DT40 TDP1 CPT: inconclusive

How did COc1ccc(Nc2oc(-c3ccco3)nc2S(=O)(=O)c2ccc(F)cc2)cc1 do in these assays?
TDP1 inh: 0.0%; TDP1 cell noCPT: inconclusive; IL1B secr inh: -56.9*; HepG2 viability: -2.8%; TGFb inhibitor: -1.8%; DT40 TDP1 CPT: inconclusive

Results for O=C(O)CCS(=O)(=O)c1nc(-c2cccs2)cc(C(F)(F)F)n1 ?
TDP1 inh: 5.6%; TDP1 cell noCPT: 14.6µM*; IL1B secr inh: -28.9; HepG2 viability: -26.4%; TGFb inhibitor: inconclusive; DT40 TDP1 CPT: 10.3µM*

Results for CCOc1cc(CNC(CC)CO)ccc1OCC(=O)Nc1cccc(C(F)(F)F)c1 (centres undefined) ?
TDP1 inh: 3.7%; TDP1 cell noCPT: 25.9µM*; IL1B secr inh: -20.1; HepG2 viability: -61.4%; TGFb inhibitor: -17.3%; DT40 TDP1 CPT: inconclusive

What do the screens show for `CSc1nc(Cl)c(Br)c(Nc2c[nH]c(=O)[nH]c2=O)n1`?
TDP1 cell noCPT: inconclusive; IL1B secr inh: 13.3; HepG2 viability: -1.8%; TGFb inhibitor: 18.6%; DT40 TDP1 CPT: inconclusive

Results for CCOc1ccc2[nH]c(=O)c(C(c3nnnn3Cc3ccco3)N3CCCC(C)C3)cc2c1 (centres undefined) ?
TDP1 inh: -6.7%; TDP1 cell noCPT: -25.6%; IL1B secr inh: -18.1; HepG2 viability: -10.3%; TGFb inhibitor: 26.5%; DT40 TDP1 CPT: inconclusive

How did COc1ccc(-c2csc(NC(=O)CS(=O)(=O)c3ccccc3)n2)cc1OC do in these assays?
TDP1 cell noCPT: 16.4µM*; IL1B secr inh: inconclusive; HepG2 viability: -21.8%; TGFb inhibitor: -0.8%; DT40 TDP1 CPT: inconclusive

Results for COc1ccc(-n2ccn(CC(=O)Nc3ccc(OC)cc3OC)c(=O)c2=O)cc1 ?
TDP1 inh: 3.8%; TDP1 cell noCPT: -2.5%; IL1B secr inh: 9.3; HepG2 viability: 4.2%; TGFb inhibitor: 5.8%; DT40 TDP1 CPT: 0.0%

What do the screens show for `CCOc1ccc(C(=O)Nc2nnc(S(=O)(=O)N(CC)c3ccccc3C)s2)cc1`?
TDP1 inh: 10.4%; TDP1 cell noCPT: inconclusive; HepG2 viability: -5.3%; TGFb inhibitor: -13.4%; DT40 TDP1 CPT: inconclusive

Results for COc1ccc(N(C(=O)COc2c(C)cccc2C)S(=O)(=O)c2ccc(Cl)cc2)cc1 ?
TDP1 inh: 0.4%[12.3 µM]; TDP1 cell noCPT: inconclusive; HepG2 viability: -35.8%; TGFb inhibitor: inconclusive; DT40 TDP1 CPT: 23.1µM*

How did O=C1c2ccccc2NC(c2ccc(OCc3ccccc3)c(OCc3ccccc3)c2)N1Cc1ccco1 (centres undefined) do in these assays?
TDP1 inh: 0.9%; TDP1 cell noCPT: 12.6µM*; HepG2 viability: 2.3%; TGFb inhibitor: 2.2%; DT40 TDP1 CPT: 11.2µM*

How did COc1ccc(C[C@H]2CN3C(=NC[C@@H]3Cc3ccccc3)N2CCNC(=O)CCC2CCCCC2)cc1 do in these assays?
TDP1 inh: 6.4%; TDP1 cell noCPT: 16.4µM*; IL1B secr inh: -20.7; HepG2 viability: -117.1%; TGFb inhibitor: inconclusive; DT40 TDP1 CPT: 13µM*
